Screens deposited in PubChem BioAssay by National Center for Advancing Translational Sciences (NCATS).
In the library only some 2.8% were active in any assay of this set; here they are far more common.
HTT cytoprotect = protects HTT-Q103 PC12 cells, measured by ATP | PC12 HTT-Q103 induced, cytoprotection, ATP luminescence, 40 h | Potency, µM (titrated, usually from 56.4 µM), hits mostly activators | actives 0.14% (n = 230,000) | AID 1471; further: nearly all actives have a fitted effect of over 45% in size
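ATP quantification (ATPlite) reports survival of PC12 cells in which tebufenozide, 100 nM final, switches on Htt exon 1 with 103 glutamines linked to GFP; compounds are titrated.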
HttQ103 aggreg = mutant huntingtin aggregation inhibition | Potency, µM (doses to about 46.1 µM), most hits filed as inhibitors | actives 1.1% (n = 220,000) | PC12 HttQ103-GFP aggregates, Acumen cytometry, 40 h; further: nearly all actives have a fitted effect of over 60% in size
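Multiplexed with ATP-based cell death, this channel scores GFP aggregates in PC12 cells expressing inducible HTTex1-Q103-GFP. Induction used 100 nM tebufenozide; compounds were tested in concentration series.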
ATXN viability = reduces viability in counter-screen for ATXN expression inhibitors; S2 cells (HEK-293 line with an ATXN2-luciferase reporter) viability, CellTiter-Fluor protease fluorescence, 24 h; Potency, µM (highest dose often 56.7 µM), usual class: cytotoxic; actives 0.49% (n = 400,000); AID 651635; further: nearly all actives have a fitted effect of over 40% in size
HepG2 viability = kills HepG2 cells in TGF-b inhibitor counter-screen. Potency, µM (top dose mostly 46.1 µM), most hits filed as cytotoxic. actives 0.76% (n = 410,000). HepG2 CAGA-GFP viability, ATP luminescence, 18 h
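HepG2 CAGA-GFP cells (1000/well, DMEM with 1% FBS) received compound, then TGF-beta at 500 pg/mL final, and were incubated 18 hours at 37 degrees C. Viability was read by CellTiter-Glo luminescence. Media-only wells were set as complete cell-killing and DMSO as no toxicity.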
TGFb SMAD3 inh = inhibitors of TGF-b signaling; HepG2 CAGA-GFP TGF-b/SMAD3 reporter, GFP fluorescence, 18 h; TGF-beta stimulated, 500 pg/mL final; actives 1.2% (n = 410,000); AID 588855; Potency, µM (doses to about 46.1 µM), most hits filed as inhibitors; further: nearly all actives have a fitted effect of over 65% in size
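Per well, imaged GFP fluorescence of HEPG2 CAGA-GFP cells gives the signal; cells get compound, then TGF-beta (500 pg/mL final), 18 h at 37 degrees C; %Activity versus -TGF-beta and +DMSO controls.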
ATXN2 expr inh = reduces ATXN2 reporter expression in HEK-293 cells | HEK-293 ATXN2-luciferase reporter, luminescence, 24 h | Potency, µM (top dose mostly 57 µM), usual class: inhibitors | actives 0.72% (n = 360,000) | AID 1745845; further: nearly all actives have a fitted effect of over 55% in size
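ATXN2-luciferase reporter cells (luciferase flanked by upstream and downstream ATXN2 gene portions) were treated 24 h at 37 °C with compounds at up to 57 uM. SteadyGlo luminescence gave expression; GF-AFC fluorescence gave viability.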
Each line names hits and unclear results; the compound was inactive in the other large screens. The call rests on the fitted dose curve; in most records, active means well fitted curve in the direction sought with a large enough effect; inconclusive means small, poorly fitted or top-dose-only effect, or another doubt; inactive means no such curve, though single readings can be large; an effect the other way counts as inactive or inconclusive.

Oc1c(C(Nc2ccccn2)c2cccnc2)cc(Cl)c2cccnc12 (stereo unspecified)	HttQ103 aggreg 7.08µM, ATXN2 expr inh 22.4µM
CS/C(N)=N/N=C/c1cc(Br)cc(Br)c1O	TGFb SMAD3 inh 6.31µM (no result: ATXN2 expr inh)
CCC(C)CCCCC(=O)N[C@@H](CCN)C(=O)NC(C(=O)N[C@H](CCN)C(=O)N[C@@H]1CCNC(=O)C([C@@H](C)O)NC(=O)[C@@H](CCN)NC(=O)[C@@H](CCN)NC(=O)[C@@H](CC(C)C)NC(=O)[C@H](Cc2ccccc2)NC(=O)[C@H](CCN)NC1=O)[C@@H](C)O (stereo partly specified)	none (no result: HTT cytoprotect, HttQ103 aggreg, ATXN viability, HepG2 viability, TGFb SMAD3 inh)
CN(C)C(=O)c1ccc(-c2ccc3ncnc(NC4CCNCC4)c3c2)cc1	none (no result: HttQ103 aggreg, ATXN viability, HepG2 viability, TGFb SMAD3 inh, ATXN2 expr inh)
Cc1ccc(S(=O)(=O)/N=C2/C=C(Sc3ncn[nH]3)C(=O)c3ccccc32)cc1	HttQ103 aggreg 3.2µM, ATXN viability inconclusive, HepG2 viability 2µM, TGFb SMAD3 inh 1µM, ATXN2 expr inh inconclusive
O=C1N[C@@H](Cc2ccccc2)COC(=O)[C@H](Cc2ccc(F)cc2)CC/C=C/C[C@@H]1CC(=O)N(CCO)Cc1ccccc1	ATXN viability inconclusive, TGFb SMAD3 inh inconclusive, ATXN2 expr inh inconclusive (no result: HTT cytoprotect, HttQ103 aggreg)
Cc1ccc(C(=O)N/N=C/c2ccc(-c3cccc(Cl)c3)o2)cn1	TGFb SMAD3 inh inconclusive
O=C1N[C@@H](c2ccccc2)COC(=O)[C@H](Cc2ccc(F)cc2)CC/C=C/C[C@@H]1CC(=O)N(CCO)Cc1ccccc1	ATXN viability 10µM, TGFb SMAD3 inh inconclusive, ATXN2 expr inh inconclusive (no result: HTT cytoprotect, HttQ103 aggreg)
CC(=O)NC(c1cc(Cl)c2cccnc2c1O)C1CC1 (stereo unspecified)	ATXN viability 3.16µM, TGFb SMAD3 inh 1.58µM, ATXN2 expr inh 8.91µM (no result: HTT cytoprotect, HttQ103 aggreg)
COc1cc2c3nnc(-c4ccc(F)cc4)c-3cn(Cc3cccc(C)c3)c2cc1OC	ATXN2 expr inh inconclusive
CCN(CC)/[N+]([O-])=N/Oc1ccc([N+](=O)[O-])cc1[N+](=O)[O-]	none (no result: HTT cytoprotect, HttQ103 aggreg, ATXN viability, ATXN2 expr inh)
O=S(=O)(N(Cc1ccccc1)[C@H](CO)Cc1ccccc1)N(Cc1ccccc1)[C@H](CO)Cc1ccccc1	ATXN2 expr inh inconclusive (no result: HTT cytoprotect, HttQ103 aggreg)
COc1cccc2sc(Nc3nnc(-c4ccc(F)cc4)o3)nc12	HttQ103 aggreg inconclusive, HepG2 viability 12.6µM, ATXN2 expr inh inconclusive (no result: ATXN viability)
COc1ccccc1-c1ccnc(-n2ncc(C(=O)N3CCCCC3c3cccnc3)c2C)n1 (stereo unspecified)	none (no result: HTT cytoprotect, HttQ103 aggreg, HepG2 viability, TGFb SMAD3 inh, ATXN2 expr inh)
O=C(NCc1cccnc1)c1ccc(-c2ccc(Cl)cc2)o1	TGFb SMAD3 inh inconclusive (no result: ATXN2 expr inh)
CCOC(=O)[C@]12CCCC=C1N(Cc1cccc3ccccc13)C(=O)[C@H](CC(=O)NCc1cccc3ccccc13)C2	none (no result: HTT cytoprotect, HttQ103 aggreg, HepG2 viability, TGFb SMAD3 inh)
Cc1cc(Cl)ccc1NC(=S)NCCCO	none
C=C[C@H](CC(C)C)N(Cc1ccccc1)S(=O)(=O)N(Cc1ccccc1)[C@@H](C=C)CC(C)C	none (no result: HTT cytoprotect, HttQ103 aggreg)
C#Cc1cccc(C(=O)NCc2nc(-c3ccccc3NC(C)=O)oc2C)c1	none (no result: HTT cytoprotect, HttQ103 aggreg, HepG2 viability, TGFb SMAD3 inh, ATXN2 expr inh)
COc1ccc(C(=O)NNC(=S)NC(=O)c2ccc(OC)cc2)cc1	ATXN2 expr inh inconclusive (no result: HTT cytoprotect, HttQ103 aggreg)
Cc1ccccc1OCCCCn1cnc2ccccc21	HttQ103 aggreg 7.1µM
CCCCCCCCCC[n+]1cc(Br)cc(Br)c1	HepG2 viability 22µM, TGFb SMAD3 inh inconclusive (no result: HTT cytoprotect, HttQ103 aggreg, ATXN viability, ATXN2 expr inh)
COc1ccc(C(=O)CCS(=O)(=O)c2ccc(C)cc2)cc1OC	HepG2 viability 16µM, TGFb SMAD3 inh inconclusive (no result: HTT cytoprotect, HttQ103 aggreg)
Nc1nc(N)c2cc(S(=O)(=O)c3cccc(C(F)(F)F)c3)ccc2n1	HepG2 viability 1.26µM (no result: HTT cytoprotect, HttQ103 aggreg, ATXN2 expr inh)
CCCCOCCCNC(=O)C[C@@H]1C[C@@]2(C(=O)OCC)CCCC=C2N(Cc2cccc3ccccc23)C1=O	ATXN viability 35.5µM, ATXN2 expr inh inconclusive (no result: HTT cytoprotect, HttQ103 aggreg, HepG2 viability, TGFb SMAD3 inh)
CCCN(CCC)C1=CC(=[N+]2CCCC2)CC(C)(C)C1	HttQ103 aggreg 11.2µM, ATXN viability inconclusive, TGFb SMAD3 inh inconclusive, ATXN2 expr inh inconclusive
CCC(=O)NC(c1cc(Cl)c2ccccc2c1O)C1CC1 (stereo unspecified)	none (no result: HTT cytoprotect, HttQ103 aggreg)
O=C(c1cccc(N2CCCC2=O)c1)N1CCC(Oc2cccc(CN3CCN(c4ccccn4)CC3)c2)CC1	ATXN viability 14.1µM (no result: HTT cytoprotect, HttQ103 aggreg, HepG2 viability, TGFb SMAD3 inh, ATXN2 expr inh)
Cc1nc2c(C(=O)NC(C)c3ccccc3)cnn2c(C)c1Cc1ccccc1 (stereo unspecified)	HepG2 viability 13µM (no result: HTT cytoprotect, HttQ103 aggreg, ATXN viability, ATXN2 expr inh)
